For orientation: AC50 means the concentration giving half of the maximal activity seen.

18 compounds from PubChem BioAssay (EPA / NIEHS) can be followed below.

Activity calls are given as the source filed them. The calls were made as follows: active = hit-call score of the fitted dose curve at least 0.9, where 1 is the maximum; inactive = score below 0.9.

Cytochrome P450 3A4 (Homo sapiens), sequence (P08684 whole entry, looked up): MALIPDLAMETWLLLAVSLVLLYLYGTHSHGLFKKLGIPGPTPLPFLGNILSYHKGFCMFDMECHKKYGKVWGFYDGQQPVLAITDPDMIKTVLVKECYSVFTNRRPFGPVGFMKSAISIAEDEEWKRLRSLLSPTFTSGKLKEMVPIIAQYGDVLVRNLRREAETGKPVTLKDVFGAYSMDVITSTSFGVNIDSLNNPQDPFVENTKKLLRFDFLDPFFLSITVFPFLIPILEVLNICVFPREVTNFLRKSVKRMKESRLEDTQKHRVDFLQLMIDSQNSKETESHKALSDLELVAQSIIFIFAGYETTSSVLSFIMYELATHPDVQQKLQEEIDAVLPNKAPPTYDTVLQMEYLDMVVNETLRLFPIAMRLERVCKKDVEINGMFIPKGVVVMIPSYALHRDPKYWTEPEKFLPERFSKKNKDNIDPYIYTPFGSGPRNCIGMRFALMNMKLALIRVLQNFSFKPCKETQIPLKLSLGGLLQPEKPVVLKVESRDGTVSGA

Read-out in the first test: CYP4A11 (gene 1579)
The test is described as follows: LTEA_HepaRG_CYP4A11: Life Technologies and Expression Analysis (LTEA) Assay for CYP4A11 using HepaRG (AID 2283486). Particulars: mRNA level, 48 h; actives raise or lower the signal. In a few lines:
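Readout is CYP4A11 mRNA induction or suppression (qRT-PCR, ACTB/GAPDH/POLR2A normalization) in human HepaRG cells after 48 h chemical treatment, concentrations to 100 uM in 0.5% DMSO, fitted bidirectionally against vehicle.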
Regarding `CCCCC(CC)COC(=O)c1ccc(C(=O)OCC(CC)CCCC)cc1` (stereo not drawn), the compound was classed as inactive.
With `Cc1c(-c2cccnc2)c2ccccc2n1CCCCC(=O)O`, the compound was classed as inactive.
In the case of `Oc1ccc2c(c1)-c1ccccc1C2`, the compound was classed as inactive.
As to `CC(C)CCCCCCOC(=O)c1ccc(C(=O)OCCCCCCC(C)C)c(C(=O)OCCCCCCC(C)C)c1`, the result was inactive.
Consider `CC(C)CC(C)(O)C#CC(C)(O)CC(C)C` (stereo not drawn), for which the AC50 was 50 µM (active).
Take `CCOC(=O)COc1ccc2c(c1)CC(NCC(O)c1cccc(Cl)c1)CC2` (stereo not drawn): the compound was called inactive.
On to `CCn1nc(Cc2ccccc2)cc1C1CCN(C[C@H]2C[C@H](N(C)[C@@H](C(=O)O)C(C)C)C[C@@H]2c2cccc(F)c2)CC1`, for which the AC50 was 50 µM (active).
Turning to `COC(=O)CC(=O)OC`, the compound was classed as inactive.

Read-out in a further test: Cytochrome P450 3A4 (Homo sapiens) (UniProt P08684)
The test is described as follows: LTEA_HepaRG_CYP3A4: Life Technologies and Expression Analysis (LTEA) Assay for CYP3A4 using HepaRG (AID 2283487). Particulars: mRNA level, 48 h; actives raise or lower the signal. Summed up: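 Differentiated HepaRG cells in serum-free induction medium exposed in duplicate for 48 h to 8 half-log concentrations up to 100 uM in 0.5% DMSO. CYP3A4 mRNA measured by qRT-PCR normalized to ACTB, GAPDH and POLR2A; bidirectional fit versus DMSO.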
On to `CCOCCOCCOCCO`, for which the outcome was inactive.
Turning to `O=C(CCCCCCCCc1cccnc1)N1CCC(C=C(c2ccccc2)c2ccccc2)CC1`, the AC50 is 32 µM (active).
Turning to `CCOC(=O)CC(CC(=O)OCC)(OC(C)=O)C(=O)OCC`, the compound was classed as inactive.
In the case of `Cc1ccc(C)c(O)c1`, the result was inactive.
On the same count and under the same terms, to `CCCCC(CC)COC(=O)CCCCCCCCC(=O)OCC(CC)CCCC` (stereo not drawn) belongs “inactive”.
Regarding `CCN(C(=O)c1cc(C)cc(OC[C@H](C)Nc2ccncc2)c1)C(C)C`, the AC50 is 8.63 µM (active).
On to `CC(=O)OC[C@H]1O[C@@](COC(C)=O)(O[C@H]2O[C@H](COC(C)=O)[C@@H](OC(C)=O)[C@H](OC(C)=O)[C@H]2OC(C)=O)[C@@H](OC(C)=O)[C@@H]1OC(C)=O`, for which the compound was called inactive.
`CCCCCCc1ccc(O)cc1O`: the compound was classed as inactive.
Turning to `CN(C)c1ccc(Cc2ccc(N(C)C)cc2)cc1`, the AC50 is 2.5 µM (active).
`O=C(O)c1cccc(Oc2ccccc2)c1`: the call was inactive.
